Among the data in PubChem BioAssay AID504847 (National Center for Advancing Translational Sciences (NCATS), 2011) are max response, negative = inhibition and Potency values, retold here.

Hit rate of the full screen: of about 400,000 compounds, about 3,700 (0.93%) were called active. Inconclusive results (about 3%) are left out. The call rests on the fitted dose curve; in most records, active means well fitted inhibition curve with a large enough effect; inconclusive means small, poorly fitted or top-dose-only effect, or another doubt; inactive means no such curve, though single readings can be large or run the other way. For the sample, actives were picked, then their nearest neighbours and some compounds at random.
On the % scale 0 is the no-effect control and ±100 the full control effect; potency means the concentration at half of the fitted maximal effect.

The assay deals with Vitamin D3 receptor (Homo sapiens) (UniProt P11473). The experiment in a line: Inhibitors of the vitamin D receptor (VDR): qHTS. Conditions: VDR-SRC2-3 peptide fluorescence polarization, 2 h; max response, negative = inhibition: hits give low values. An excerpt: The vitamin D receptor (VDR) is a ligand-activated transcription factor and is partially responsible for the regulation of the endocrine system. This includes the transcriptional regulation of genes involved in the production of the parathyroid hormone (PTH) and the regulation of the blood calcium level. High levels of PHT can cause hypercalcemia in the case of primary and tertiary hyperparathyroidism. The VDR-mediated gene regulation, activated by its ligand 1,25-dihydroxyvitamin D3 (1,25-(OH)2D3), is governed by the recruitment of coactivators. Our hypothesis is that small molecules, with the ability to inhibit the interaction between VDR and certain coactivators, are able to selectively modulate VDR-mediated transcription. Our long term objective is the application these VDR-coactivator inhibitors to study the role of VDR-coactivator binding for specific VDR regulated genes. Ultimately, these molecules can be developed into new treatments for hypercalcemic hyperparathyroidism. No small molecule or non-peptide inhibitors are known for the VDR-coactivator interaction.
Sequence of Vitamin D3 receptor (Homo sapiens) (P11473 whole entry, looked up): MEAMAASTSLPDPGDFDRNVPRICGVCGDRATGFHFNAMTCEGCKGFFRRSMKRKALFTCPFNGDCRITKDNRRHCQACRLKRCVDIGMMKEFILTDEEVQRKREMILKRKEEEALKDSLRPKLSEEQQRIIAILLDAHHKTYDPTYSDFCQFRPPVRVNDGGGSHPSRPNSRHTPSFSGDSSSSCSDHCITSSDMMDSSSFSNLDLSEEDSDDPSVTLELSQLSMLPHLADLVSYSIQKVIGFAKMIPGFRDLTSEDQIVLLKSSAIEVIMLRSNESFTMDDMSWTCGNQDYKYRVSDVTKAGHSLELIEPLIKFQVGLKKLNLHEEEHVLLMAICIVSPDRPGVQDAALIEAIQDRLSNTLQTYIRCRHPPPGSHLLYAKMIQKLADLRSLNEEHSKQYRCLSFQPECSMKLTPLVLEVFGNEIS
In a collaboration between the University of Wisconsin, Milwaukee and the NIH Chemical Genomics Center (NCGC) a HTS-compatible enzymatic assay was developed. The assay uses fluorescence polarization as its read-out to measure the inhibition between VDR and coregulator peptide SRC2-3 exerted by small molecules. This assay was used to screen the NIH Molecular Libraries Small Molecule Repository (MLSMR).
NIH Chemical Genomics Center [NCGC]
NIH Molecular Libraries Probe Centers Network [MLPCN]
Assay Submitter (PI): Alexander Arnold, University of Wilwaukee
Both solutions are kept at 4 deg C and protected from light and dispensed using a Kalypsys dispenser. Then 23nl of compounds and controls are added with Kalypsys pintool. […] Plate is centrifuged at 1000 RPM for 15 seconds to remove any residual bubbles. The plate is then incubate at ambient room temperature for 2 hours.
In general terms: In qHTS, concentration-response curves come from the screen itself.
As for `C[C@H]1CCC[C@@]2(C)CCCC[C@]12O`, the max response, negative = inhibition is 0.107% (inactive).

Consider `O=C(CSc1nnnn1C1CCCC1)N1CCCCC1`, for which the max response, negative = inhibition is 12.7% (inactive).

As for `CCOC(=O)Cc1csc(NC(=O)CSc2nc(C)cc(=O)[nH]2)n1`, the Potency is 44.7 µM (active).

`O=C(Nc1cccc(F)c1)c1cc(-c2ccco2)nc2ccccc12`: the max response, negative = inhibition is -14.8% (inactive).

Regarding `COCCNC(=O)CSc1c(C)cnc2c1c(=O)n(C)c(=O)n2C`, the max response, negative = inhibition is 8.06% (inactive).

For the compound `CN1CCN(C(=O)c2ccc(-c3ccc(Br)cc3)o2)CC1`, the max response, negative = inhibition is -9.02% (inactive).

As to `NS(=O)(=O)c1ccc(NC(=O)CSc2nnc3c(n2)[nH]c2ccccc23)cc1`, the max response, negative = inhibition was 5.25% (inactive).

As for `O=c1c(=O)n(Cc2c(F)cccc2Cl)ccn1Cc1ccccc1`, the max response, negative = inhibition was -1.19% (inactive).

Turning to `COc1cccc(-c2n[nH]c3c2C(c2cccc(O)c2)N(C)C3=O)c1` (configuration not stated), the max response, negative = inhibition was 9.73% (inactive).

For the compound `O=C(NCc1ccccc1)c1cccc(NC(=O)N2CCSc3ncccc32)c1`, the max response, negative = inhibition was 4.27% (inactive).

`COC(=O)c1c(C)oc2ccc(N(C(=O)Oc3ccccc3)S(=O)(=O)c3ccccc3)cc12`: the max response, negative = inhibition is 2.55% (inactive).

Take `CCCCC(=O)Nc1c2c(nn1-c1ccc([N+](=O)[O-])cc1)CS(=O)(=O)C2`: the max response, negative = inhibition is -18.5% (inactive).

As to `CC1CN(Cc2ccco2)C(=S)N(c2ccccc2)C1=O` (configuration not stated), the max response, negative = inhibition is 8.1% (inactive).

As to `CCc1ccc(NC(=O)c2cc(S(=O)(=O)N3CCCC(C)C3)cn2C)cc1` (configuration not stated), the max response, negative = inhibition was 9.47% (inactive).

For the compound `O=C(C1CC(=O)N(C2CCCCC2)C1)N1CCN(c2ccccc2)CC1` (configuration not stated), the max response, negative = inhibition is -11.8% (inactive).

Turning to `COc1ccccc1CNC(=O)CCCCn1c(=O)c2ccccc2n(CC(=O)Nc2cc(Cl)ccc2C)c1=O`, the max response, negative = inhibition is -8.69% (inactive).

`CC(=O)Nc1ccc(S(=O)(=O)N2N=NC3C2C2CC4C3(CN(C(=O)OC(C)(C)C)S4(=O)=O)O2)cc1` (configuration not stated): the max response, negative = inhibition was -28.4% (inactive).

Regarding `Cc1ccc(C2CCN(C(=O)c3cnn(-c4ccccc4Cl)c3C3CCN(C(=O)OC(C)(C)C)CC3)C2)cc1` (configuration not stated), the max response, negative = inhibition was 14.7% (inactive).

Consider `COc1ccc2oc(-c3ccc(C)c(NC(=O)c4sc5ccccc5c4Cl)c3)nc2c1`, for which the max response, negative = inhibition was -13.7% (inactive).

Take `CCc1nnc(NC(=O)C2CCN(C(=O)c3ccccc3C)CC2)s1`: the max response, negative = inhibition is 0.925% (inactive).

As for `Cc1ccc(C(=O)COC(=O)C(Cc2c[nH]c3ccccc23)NC(=O)c2ccc(Br)cc2)cc1` (configuration not stated), the max response, negative = inhibition is 6.05% (inactive).

With `CC1(C)CCc2cc(S(=O)(=O)N3CCN(c4nc(-c5cccs5)nc5ccccc45)CC3)ccc2O1`, the max response, negative = inhibition was -7.78% (inactive).

Take `O=C(Cc1ccccc1)Nc1sc2c(c1C(=O)Nc1ccc(Br)cc1)CCC2`: the max response, negative = inhibition was 1.17% (inactive).

For `COc1ccc(CC(=O)Nc2ccc(-c3nc4ccccc4s3)c(C)c2)cc1`, the max response, negative = inhibition was -0.795% (inactive).

For `O=c1cc(CO)oc(C(Nc2cccc(C(F)(F)F)c2)c2ccccn2)c1O` (configuration not stated), the Potency is 50.1 µM (active).

On to `COc1cccc(C(=O)CC(=O)C(=O)Nc2ccc([N+](=O)[O-])cc2C)c1`, for which the max response, negative = inhibition is -6.66% (inactive).

As for `O=C(NCC1CC1)C1(C(F)(F)F)C/C(=C\CCO)CCCO1` (configuration not stated), the max response, negative = inhibition is -6.83% (inactive).

Regarding `CSc1nc(Nc2ccc(F)cc2)cc(-c2ccccc2)n1`, the max response, negative = inhibition was 5.7% (inactive).

As for `CCc1ccccc1OCCSc1nc(-c2cccs2)nc2cc(=O)[nH]n12`, the max response, negative = inhibition was -2.15% (inactive).

As to `Cc1ccc(N2CCN(C(=O)c3cccs3)CC2)c(C)c1`, the max response, negative = inhibition is 7.64% (inactive).

On to `COc1ccc(OC)c(NC(=O)C2CCN(S(=O)(=O)c3ccc(C)cc3)CC2)c1`, for which the max response, negative = inhibition was 29.3% (inactive).

For `CCOc1ccc(-c2n[nH]c3c2C(c2ccccc2OC)N(c2ccc(Br)cc2)C3=O)cc1` (configuration not stated), the max response, negative = inhibition was -27% (inactive).

As for `O=C(Nc1ccccc1N1CCCC1)c1ccc2ccccc2c1`, the max response, negative = inhibition is -2.28% (inactive).

As for `Cc1ccc(-c2nc3ccccn3c2Nc2c(C)cccc2C)o1`, the Potency is 79.4 µM (active).

On to `Cc1[nH][nH]c(=O)c1C(c1ccc(-c2ccc(Cl)cc2)o1)c1c(C)[nH][nH]c1=O`, for which the Potency was 79.4 µM (active).

For `Cn1c(=O)[nH]c(=O)c2c1nc(NCCc1ccccc1)n2Cc1ccc(F)cc1`, the max response, negative = inhibition was -22.7% (inactive).

As for `CCN(CCCNC(=O)c1ccc(Sc2ccc(C)cc2)c(NC(C)=O)c1)c1cccc(C)c1`, the max response, negative = inhibition is 9.47% (inactive).

With `COCCn1c(=O)c(-c2cc(F)cc(F)c2)nc2cnc(N3CCNCC3)nc21`, the max response, negative = inhibition is -11.9% (inactive).

Take `COC(=O)c1sc(=S)n(-c2ccccc2)c1N`: the Potency was 79.4 µM (active).

Regarding `COc1ccccc1CNC(=O)c1ccc(-n2c(C)cc3c2CCCC3)cc1`, the max response, negative = inhibition is 13.6% (inactive).

As for `Cc1ccc(-c2nc(=N)sn2Cc2ccccc2)cc1`, the Potency was 17.8 µM (active).

Turning to `O=C(Cn1c(=O)n(-c2ccc(F)cc2)c(=O)c2sc3ccccc3c21)NC1CCCC1`, the max response, negative = inhibition was 8.11% (inactive).

As to `Cc1cc(C)c(NC(=O)CN2C(=O)c3cccnc3Oc3ccc(Cl)cc32)c(C)c1`, the max response, negative = inhibition was 7.84% (inactive).

Consider `COc1ccccc1OCCC(=O)OCC(=O)NCc1ccccc1`, for which the max response, negative = inhibition is -14.2% (inactive).

On to `COc1cc2c(cc1OC)CC(=O)N(CCCN(C)C[C@H]1Cc3cc(OC)c(OC)cc31)CC2`, for which the max response, negative = inhibition was 7.93% (inactive).

Turning to `O=C(/C(=C/c1cccc(Cl)c1)c1nc2ccccc2[nH]1)c1ccccc1`, the Potency was 79.4 µM (active).

Turning to `Cc1cccc(CS(=O)(=O)c2ncc(Cl)c(C(=O)Nc3ccc(F)cc3)n2)c1`, the Potency was 50.1 µM (active).

Consider `COc1ccccc1NC(=O)C(=O)c1cc(C)n(-c2ccccc2F)c1C`, for which the max response, negative = inhibition is 14.8% (inactive).

Take `CC1=NN(c2ccc(Cl)c(C(=O)O)c2)C(=O)/C1=C/c1ccc(-c2ccccc2[N+](=O)[O-])o1`: the Potency was 50.1 µM (active).

Consider `CCOC(=O)c1cccc(NS(=O)(=O)c2cc(-c3cnc(C)o3)ccc2OC)c1`, for which the max response, negative = inhibition was 1.33% (inactive).

Turning to `Cc1ccc(C)c(N2CCN(C(c3ccccc3)c3nnc(-c4ccccc4)o3)CC2)c1` (configuration not stated), the max response, negative = inhibition was 0% (inactive).

Regarding `O=C(/C=C/c1cccc(F)c1)NC1CC1`, the max response, negative = inhibition is 0.0804% (inactive).

As for `Cc1ccc(NC(=S)NCCc2ccc(Cl)cc2)c(C)c1`, the max response, negative = inhibition was 2.39% (inactive).

For `O=c1[nH]c(CSc2ncc(-c3ccc(F)cc3)n2Cc2ccco2)nc2ccccc12`, the max response, negative = inhibition was 7.47% (inactive).

Turning to `CCS(=O)(=O)c1cc([N+](=O)[O-])c(Sc2ccccc2N)s1`, the Potency was 28.2 µM (active).

With `O=C(Nc1ccc([N+](=O)[O-])cc1)OCCc1ccccn1`, the max response, negative = inhibition was -15.4% (inactive).

With `CC(C)NC(=O)N1CC[C@@]2(CCCN(C(=O)c3ccco3)C2)C1`, the max response, negative = inhibition was -6.63% (inactive).
